From PubChem
The sample as a whole holds a higher share of hits than the screen did.
SARS PLP yeast: blocks SARS-CoV papain-like protease in a yeast assay. S. cerevisiae expressing SARS-CoV PLpro, growth rescue. Potency, µM (series often up to 32.9 µM), inactives show at the highest dose activity, positive = growth rescue, most hits filed as activators. 330,000 compounds, 0.19% hits. AID 485353; calls by dose curve; note: potency is the fitted concentration of half-maximal effect; 0% is about no effect; nearly all actives have a fitted effect of over 55% in size
AMA1-RON2 inh: AMA1-RON2 (P. falciparum) interaction inhibition; AlphaScreen AMA1-biotinylated RON2 peptide binding; Potency, µM (top dose mostly 58.2 µM), for the others: at the top dose activity change, negative = inhibition, most hits filed as inhibitors; 360,000 compounds, 0.2% hits; AID 720542;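 note: potency is the fitted concentration of half-maximal effect; 0% = vehicle wells and -100% = peptide control; nearly all actives have a fitted effect of over 45% in size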
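AMA1 (3D7) with his tag at 25 nM final met compounds first, then biotinylated RON2 peptide at 25 nM; detection used donor plus acceptor beads, 10 µg/mL apiece, read by AlphaScreen after 30 min at room temperature.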
Cycloheximide cs: counter-screen for Shiga toxin inhibitors: cycloheximide protein synthesis inhibition; max response, %; 300,000 compounds, 12% hits; cell reporter, cycloheximide protein synthesis inhibition counterscreen; in the data active = max response mostly above about 13%, no sharp cut-off; inactive = mostly below about 14%; note: read at 38.3 µM for the half of the compounds with a filed dose; 0% is about no effect
AmpC detergent: AmpC beta-lactamase inhibition with detergent present | 370,000 compounds, 0.041% hits | AmpC hydrolysis of nitrocefin, absorbance 480 nm, 0.01% Triton | P00811 | Potency, µM (series often up to 114 µM), inactives show top-dose activity change, negative = inhibition, actives largely listed as inhibitors;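 note: potency is the fitted concentration of half-maximal effect; 0% = no-compound wells and -100% = no-enzyme wells; nearly all actives have a fitted effect of over 25% in size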
Target sequence (P00811 whole entry, looked up): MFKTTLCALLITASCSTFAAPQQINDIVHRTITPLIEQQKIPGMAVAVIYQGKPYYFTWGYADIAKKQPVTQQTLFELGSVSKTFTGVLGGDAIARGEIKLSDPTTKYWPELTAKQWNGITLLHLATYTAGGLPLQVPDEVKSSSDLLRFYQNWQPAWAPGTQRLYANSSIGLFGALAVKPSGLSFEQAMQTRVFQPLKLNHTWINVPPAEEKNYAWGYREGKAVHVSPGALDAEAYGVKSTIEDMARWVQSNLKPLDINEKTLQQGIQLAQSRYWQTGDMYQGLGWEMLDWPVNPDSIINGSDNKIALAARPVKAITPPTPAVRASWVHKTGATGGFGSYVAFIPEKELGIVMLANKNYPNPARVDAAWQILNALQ
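20 mM phosphate pH 7.0 + 0.01% (detergent screen) or 0.0001% Triton X-100; 5.3 nM AmpC reagent; cpd preinc 15 min RT; nitrocefin (800 uM stock) to start; A480 q20 s × 4 min; Activity was normalised to no-enzyme and no-compound control wells.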
Shiga inhibitor: inhibitors of Shiga toxin in Vero cells; Vero cells, Shiga toxin protein synthesis inhibition reporter; inhibition, % at 38.7 µM; 290,000 compounds, 9.2% hits; AID 2315; in the data active = inhibition mostly above about 28%, no sharp cut-off; inactive = mostly below about 43%; note: 0% is about no effect
AmpC inh no detg: AmpC beta-lactamase inhibition without detergent | AmpC nitrocefin hydrolysis, absorbance 480 nm, 0.0001% Triton | Potency, µM (doses to about 57.1 µM), inactives show at the highest dose activity change, negative = inhibition, most hits filed as inhibitors | 330,000 compounds, 0.52% hits;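 note: potency is the fitted concentration of half-maximal effect; plate controls were no compound for no effect and no enzyme for full effect; nearly all actives have a fitted effect of over 20% in size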
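AmpC (5.3 nM in the dispensed reagent) in 20 mM phosphate pH 7.0 with 0.01% (detergent screen) or 0.0001% Triton X-100 was preincubated with compounds for 15 min at room temperature. Nitrocefin was then added from an 800 uM solution, and hydrolysis was followed at 480 nm.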
Numbers without * were called inactive; [ ] = remark or other dose. Unless noted, calls come from the whole dose curve; as a rule, active = well fitted curve in the direction sought with a large enough effect; inconclusive = small, poorly fitted or top-dose-only effect, or another doubt; inactive = no such curve, though single readings can be large; an effect the other way counts as inactive or inconclusive.

CCOc1ccc(Nc2nc(N)nc(CSC(=S)N3CCOCC3)n2)cc1 was read as SARS PLP yeast 0.7%, AMA1-RON2 inh -11.4%, Cycloheximide cs 44.2*, AmpC detergent -3.1%, Shiga inhibitor 45.6 and AmpC inh no detg -0.6%.
O=C(CSc1nc2ccccc2o1)Nc1ccc(Cl)cc1 was read as SARS PLP yeast -17.2%, AMA1-RON2 inh -1.2%, Cycloheximide cs 21.6*, AmpC detergent 3.8%, Shiga inhibitor 83.5* and AmpC inh no detg -25.6%.
`Clc1nnc(NN=C2CCCC2)c2ccccc12` gave SARS PLP yeast 1.9%, AMA1-RON2 inh -10.8%, Cycloheximide cs -1.2, AmpC detergent inconclusive, Shiga inhibitor 4.2 and AmpC inh no detg -19.8%.
For CC(=O)N1N=C(c2ccc(C)cc2)CC1c1ccco1 (centres undefined) the results were SARS PLP yeast -2.1%, AMA1-RON2 inh 16.9%, Cycloheximide cs 13.1*, AmpC detergent inconclusive, Shiga inhibitor 34.7 and AmpC inh no detg 0.0%[2.29 µM].
C/C(=N\NC(=O)c1ccc2c(c1)OCO2)c1ccc(NS(C)(=O)=O)cc1 was read as AMA1-RON2 inh 20.1%.
Screening COc1ccc(C2CC(c3cccs3)=NN2S(C)(=O)=O)cc1OC (centres undefined) returned SARS PLP yeast 0.4%, AMA1-RON2 inh -7.1%, Cycloheximide cs -1.1, AmpC detergent -1.1%, Shiga inhibitor 27.6 and AmpC inh no detg 11.0%.
For Cc1ccc(N=C2NC(=O)C(CO)(CO)S2)cc1 the results were SARS PLP yeast -1.0%, AMA1-RON2 inh -5.2%, Cycloheximide cs 8.8*, AmpC detergent inconclusive, Shiga inhibitor 10.3 and AmpC inh no detg -1.2%.
COc1ccc(-c2csc(CCn3nc(C)cc3C)n2)cc1OC was read as SARS PLP yeast -6.7%, AMA1-RON2 inh 12.8%, Cycloheximide cs 14.9, AmpC detergent 1.0%, Shiga inhibitor -3.4 and AmpC inh no detg 16.5%.
`O=C(NNC(=O)c1cc(C(F)(F)F)cc(C(F)(F)F)c1)c1ccc(Cl)cc1` gave SARS PLP yeast -0.6%, AMA1-RON2 inh 67.9%, Cycloheximide cs -3.1, AmpC detergent -0.4%, Shiga inhibitor -3.4 and AmpC inh no detg -13.6%.
`O=C(NCc1ccccn1)c1cc(-c2ccccc2)on1` gave SARS PLP yeast -3.5%, AMA1-RON2 inh -2.7%, Cycloheximide cs 35.5*, AmpC detergent inconclusive, Shiga inhibitor 140.5* and AmpC inh no detg -21.0%.
O=C(CN1C(=O)CCn2nc(-c3ccccc3)cc21)NCc1ccc(Cl)cc1 was read as AmpC detergent -6.3%.
CC1CCc2nc(/C(C#N)=C/c3cccnc3)sc2C1 (centres undefined) was read as SARS PLP yeast -15.4%, AMA1-RON2 inh -3.6%, Cycloheximide cs 51.5*, AmpC detergent 2.7%, Shiga inhibitor 145.2* and AmpC inh no detg 9.6%.
COc1ccccc1C1CC(c2cccs2)=Nc2ccccc2S1 (centres undefined) was read as SARS PLP yeast -3.9%, AMA1-RON2 inh inconclusive, Cycloheximide cs 69.7*, AmpC detergent inconclusive, Shiga inhibitor 96.6* and AmpC inh no detg -22.2%.
Screening Cc1noc(C)c1C(=O)Nc1ccc(-n2ccc(C(F)(F)F)n2)cc1 returned SARS PLP yeast -0.1%, AMA1-RON2 inh 4.0%, Cycloheximide cs 0.8, AmpC detergent 4.2%, Shiga inhibitor -4.8 and AmpC inh no detg 0.4%.
For OCCN1CCN(C(=S)Nc2ccc(SC(F)F)cc2)CC1 the results were SARS PLP yeast 1.3%, AMA1-RON2 inh 13.9%, Cycloheximide cs 6.7, AmpC detergent 0.1%, Shiga inhibitor 4.2 and AmpC inh no detg -13.7%.
`CSc1ccccc1OCc1cc(C(=O)NCCC2=CCCCC2)no1` gave SARS PLP yeast -6.9%, AMA1-RON2 inh -15.8%, Cycloheximide cs 21.1, AmpC detergent 4.9%, Shiga inhibitor 27.9* and AmpC inh no detg -21.3%.
O=C(Nc1nccs1)c1ccc(-c2ccc(F)cc2)o1 was read as SARS PLP yeast -1.1%, AMA1-RON2 inh 58.5%, Cycloheximide cs 40.9*, AmpC detergent -2.5%, Shiga inhibitor 94.8* and AmpC inh no detg -45.0%.
`C=CCn1c(-c2cccc(OC)c2)nc2nc3ccccc3nc21` gave SARS PLP yeast inconclusive, AMA1-RON2 inh -19.1%, Cycloheximide cs 31.6*, AmpC detergent 0.0%, Shiga inhibitor 17.8 and AmpC inh no detg 11.5%.
Screening COc1ccc2oc(C(=O)OC(C)C(=O)N3CCC(C)CC3)c(C)c2c1 (centres undefined) returned SARS PLP yeast 0.3%, AMA1-RON2 inh -20.3%, AmpC detergent 6.5% and AmpC inh no detg 143.9%.
`CCc1nnc(NC(=O)/C=C/c2ccco2)s1` gave SARS PLP yeast 0.7%, AMA1-RON2 inh -7.1%, Cycloheximide cs 26.7*, AmpC detergent -11.1%, Shiga inhibitor 55.2 and AmpC inh no detg -10.4%.
For COCCn1c(C)cc(/C=C2/NC(=O)N(c3cccc(Cl)c3)C2=O)c1C the results were SARS PLP yeast -0.5%, AMA1-RON2 inh -17.6%, Cycloheximide cs 38.3*, AmpC detergent -12.1%, Shiga inhibitor 63.6* and AmpC inh no detg 7.5%.
`CCOC(=O)c1n[nH]c2ccccc12` gave SARS PLP yeast -3.0%, AMA1-RON2 inh 5.7%, Cycloheximide cs -2.0, AmpC detergent -0.5%, Shiga inhibitor -29.2 and AmpC inh no detg -3.1%.
`O=C(CCNC(=O)c1ccccc1Cl)N/N=C\c1ccc(O)cc1` gave SARS PLP yeast -6.9%, AMA1-RON2 inh 114.3%, Cycloheximide cs -1.6, AmpC detergent -0.1%, Shiga inhibitor -4.0 and AmpC inh no detg -16.8%.
Screening COC(=O)c1ccc(NC(=O)C2CC(=O)N(c3ccc(C)cc3)C2)cc1 (centres undefined) returned SARS PLP yeast 4.6%, AMA1-RON2 inh -18.4%, Cycloheximide cs 16.7*, AmpC detergent inconclusive, Shiga inhibitor 21.2 and AmpC inh no detg -6.6%.
COc1ccc(C(C)(C)C)cc1NC(=O)CN1C(=O)C(=O)N(Cc2ccco2)C1=O was read as SARS PLP yeast -6.5%, AMA1-RON2 inh -1.3%, AmpC detergent -0.7% and AmpC inh no detg -8.2%.
COc1ccc(C(=O)NC2CCN(CC(=O)Nc3cccc(C)c3)CC2)cc1OC was read as SARS PLP yeast -12.9%, AMA1-RON2 inh 5.3%, Cycloheximide cs -2.4, AmpC detergent inconclusive, Shiga inhibitor 9.7 and AmpC inh no detg -4.8%.
Screening O=C(N/N=C/c1cc(Cl)ccc1O)c1cccnc1 returned SARS PLP yeast 10.6%, AMA1-RON2 inh -8.8%, Cycloheximide cs 13.0*, AmpC detergent -11.4%, Shiga inhibitor 25.2 and AmpC inh no detg -14.4%.
CN(C(=O)COc1cc(C(F)(F)F)nn1C)c1ccccc1 was read as SARS PLP yeast 0.3%, AMA1-RON2 inh 1.9%, Cycloheximide cs -1.8, AmpC detergent 8.1%, Shiga inhibitor 14.8 and AmpC inh no detg 0.7%.
`CCN(CC)CCNC(=O)c1cc2c(s1)-c1ccccc1SC2` gave SARS PLP yeast -0.9%, AMA1-RON2 inh 9.2%, Cycloheximide cs 10.3, AmpC detergent -1.1%, Shiga inhibitor -6.6 and AmpC inh no detg 17.0%.
`CC(=O)c1ccc(OCc2cc(C(=O)N3CC[C@@H]4CCCC[C@H]4C3)no2)cc1` gave SARS PLP yeast -5.7%, AMA1-RON2 inh -18.7%, Cycloheximide cs 75.0*, AmpC detergent 1.3%, Shiga inhibitor 104.5* and AmpC inh no detg 94.0%.
